Source: PubChem BioAssay (National Center for Advancing Translational Sciences (NCATS))
BCR signal inh: inhibitors of chronic active B-cell receptor signaling | Potency, µM (top dose mostly 46.1 µM), inactives show at the top dose activity change, negative = inhibition, usual class: inhibitors | ABC-DLBCL IkBa-CBG/CBR reporter, luminescence ratio, 4 h | 340,000 compounds, 0.05% hits; active = well fitted inhibition curve with a large enough effect in the signal ratio, with a control signal flat, not every such curve was filed as active; inconclusive = small, poorly fitted or top-dose-only effect, or effect the other way, or a change in a side signal; the % refers to the signal ratio;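 also: plate controls were basal doxycycline-induced cells for no effect and cells given 10 µM MG132 for full effect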
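Compounds up to 46 uM were incubated four hours with TMD8 cells whose green CBG68 luciferase is fused to IkappaBalpha; red CBR luminescence normalised the signal, and concentration-effect curves were fitted to fusion, red and ratio data.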
B2AR arrestin: recruits beta-arrestin to the human beta2-adrenergic receptor; beta-arrestin recruitment to beta2AR, cell-based reporter; Potency, µM (doses to about 46.1 µM), for the others: at the highest dose activation, actives largely listed as activators; 330,000 compounds, 0.02% hits; AID 492947;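 also: 0% = DMSO controls and full agonism = EC100 isoproterenol or metaproterenol; nearly all actives have a fitted effect of over 65% in size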
Target sequence (P07550 whole entry, looked up): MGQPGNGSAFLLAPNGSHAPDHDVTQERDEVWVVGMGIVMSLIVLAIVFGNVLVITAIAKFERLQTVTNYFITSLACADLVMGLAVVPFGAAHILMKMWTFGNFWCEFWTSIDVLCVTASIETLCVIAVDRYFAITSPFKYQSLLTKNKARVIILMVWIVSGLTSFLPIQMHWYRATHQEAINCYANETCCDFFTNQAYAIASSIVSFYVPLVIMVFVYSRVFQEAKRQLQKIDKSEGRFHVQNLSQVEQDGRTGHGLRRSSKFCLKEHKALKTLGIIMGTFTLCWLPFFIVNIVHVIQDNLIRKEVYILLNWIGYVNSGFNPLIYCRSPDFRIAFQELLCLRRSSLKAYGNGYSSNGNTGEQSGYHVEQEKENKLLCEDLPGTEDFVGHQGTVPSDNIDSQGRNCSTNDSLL
Tb PFK inh-1: inhibitors of T. brucei phosphofructokinase | O15648 | T. brucei PFK, ADP-Glo luminescence | Potency, µM (top dose mostly 57.5 µM), for the others: at the highest dose activity, negative = inhibition, most hits filed as inhibitors | 330,000 compounds, 0.17% hits | AID 485367;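 also: 0% = uninhibited 1x PFK enzyme wells and -100% = no-enzyme wells; nearly all actives have a fitted effect of over 60% in size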
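Luminescent ADP detection (ADP-Glo, two-step: ATP depletion then ADP-to-ATP conversion for luciferase) reported PFK activity after 45 min room-temperature reaction of 1.25 nM enzyme with 0.5 mM F6P and 0.1 mM ATP at pH 8.0.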
MBNL1-CUG inh: MBNL1-poly(CUG) RNA binding inhibition; Potency, µM (top dose mostly 57.5 µM), for the others: at the highest dose activity change, negative = inhibition, most hits filed as inhibitors; TR-FRET MBNL1-His/biotin-(CUG)12 binding, 665/545 ratio; 280,000 compounds, 0.036% hits; AID 2675; Q9NR56; active = well fitted inhibition curve with a large enough effect in the signal ratio, with a control signal flat, not every such curve was filed as active; inconclusive = small, poorly fitted or top-dose-only effect, or effect the other way, or a change in a side signal; inactive = no such curve, though single readings can be large or run the other way; the % refers to the signal ratio; also: % is scaled to controls: 0 for no effect and ±100 for the full control effect
Target sequence (Q9NR56 whole entry, looked up): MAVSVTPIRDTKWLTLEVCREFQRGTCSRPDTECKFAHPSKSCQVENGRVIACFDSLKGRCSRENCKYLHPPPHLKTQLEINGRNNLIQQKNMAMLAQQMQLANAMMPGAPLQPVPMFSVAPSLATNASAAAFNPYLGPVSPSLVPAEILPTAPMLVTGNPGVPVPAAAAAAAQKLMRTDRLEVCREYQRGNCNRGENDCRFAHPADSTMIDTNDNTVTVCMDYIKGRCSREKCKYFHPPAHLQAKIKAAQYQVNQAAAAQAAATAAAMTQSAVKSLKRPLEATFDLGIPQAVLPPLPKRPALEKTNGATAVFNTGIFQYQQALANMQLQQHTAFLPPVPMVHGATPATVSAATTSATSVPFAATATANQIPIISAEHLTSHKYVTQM
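His-tagged MBNL1 binding to biotinylated (CUG)12 RNA was measured by TR-FRET using terbium anti-His antibody (0.055 ng/ul final) and streptavidin-XL665 (5 nM final). Compounds were titrated 92 nM to 58 uM; 60 min at room temperature.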
TbPFK ATP: Tb phosphofructokinase inhibition, orthogonal luminescence | Tb PFK enzyme, ATP depletion, Kinase-Glo Plus luminescence | shares compounds with Tb PFK inh-1 | 1,100 compounds, 47% hits | Potency, µM (titrated, usually from 57.5 µM), for the others: at the highest dose inhibition; calls by dose curve; also: nearly all actives have a fitted effect of over 60% in size
Tb PFK inh-2: validation of T. brucei phosphofructokinase inhibitors; 1,100 compounds, 41% hits; AID 504637; Potency, µM (titrated, usually from 57.5 µM), without a hit: at the highest dose activity change, negative = inhibition, hits mostly inhibitors; purified T. brucei PFK, ADP-Glo luminescence, 45 min; shares compounds with Tb PFK inh-1;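 also: plate controls were full PFK enzyme control for no effect and no enzyme control for full effect; nearly all actives have a fitted effect of over 60% in size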
An asterisk follows results filed as active; ? = inconclusive; / = no result given; [ ] = another dose, or the depositor's remark. Only some compounds are listed: those with a hit (about 0.27% of all), similar ones and a draw of the others. Unless noted, calls follow the shape of the dose curve; as a rule, active = well fitted curve in the direction sought with a large enough effect; inconclusive = small, poorly fitted or top-dose-only effect, or another doubt; inactive = no such curve, though single readings can be large; an effect the other way counts as inactive or inconclusive. Potency is read from the fitted curve at half-maximal effect.

SMILES | BCR signal inh | B2AR arrestin | Tb PFK inh-1 | MBNL1-CUG inh | TbPFK ATP | Tb PFK inh-2
Cc1ccc(C(=O)Nc2cccc([N+](=O)[O-])c2)cc1S(=O)(=O)Nc1cccc(C(=O)O)c1 | -1.0% | 0.1% | 19µM* | 19.6% | 7.57µM* | 19µM*
COc1ccc(N2C(=O)/C(=C/c3cccs3)C(=O)NC2=S)cc1 | ? | -0.4% | 3.0% | 1.9% | / | /
O=C(CCCn1c(SCC(=O)NC2CCCCC2)nc2ccccc2c1=O)NCC1CCCO1 (stereo not given) | 1.8% | -0.3% | 0.1% | -0.5% | / | /
Cc1ccc(-c2csc3n[nH]c(=S)n23)cc1 | 0.5% | 0.0% | ? | 9.7% | 0.301µM* | 0.426µM*
CC(=O)Nc1ccc(SCC(=O)c2ccc(Br)s2)cc1 | -7.3% | 0.0% | 23.9µM* | 36.2% | ? | -24.3%
CCCN1C(=O)S/C(=C/c2ccc(N3CCOCC3)o2)C1=O | -0.7% | 5.4% | ? | ? | 6.7% | -4.5%
CC(C)N(C(=O)CSc1nnc(CNc2ccc(F)cc2)o1)C(C)C | -0.2% | -0.3% | 16.9µM* | -11.0% | ? | ?
Cc1cc(SCc2ccc(Cl)c(Cl)c2)nc(=O)[nH]1 | ? | 0.7% | ? | -0.3% | 12µM* | 23.9µM*
CCOC(=O)c1c(S(=O)(=O)N2CCC(C(=O)N3CCN(c4ccccc4F)CC3)CC2)c(C)n(C)c1C | 0.2% | / | / | / | / | /
O=C(N/N=C/c1ccc(O)c(O)c1O)/C(=C/c1ccc([N+](=O)[O-])cc1)NC(=O)c1ccccc1 | ? | 0.1% | 23.9µM* | ? | 3.38µM* | 10.7µM*
O=C(COc1ccc([N+](=O)[O-])cc1)Nc1ccc(S(=O)(=O)N2CCOCC2)cc1 | 13.3% | 0.0% | ? | ? | 21.3µM* | 26.9µM*
Cc1cc(C(C)(C)C)c(OC(=O)[C@@H]2OC(c3ccccc3)=C[C@H]2c2ccccc2)c(C(C)(C)C)c1 | 12.9% | -1.0% | -2.4% | / | / | /
CCOc1ccc(-c2cc(C(=O)N3CCN(c4ccc(C)cc4)C(C)C3)c3ccccc3n2)cc1 (stereo not given) | 8.0% | / | / | / | / | /
NS(=O)(=O)c1ccc(NC(=S)NCc2ccc(Cl)cc2)cc1 | ? | 0.5% | 12µM* | 0.4% | 2.69µM* | 5.36µM*
Brc1cccc(OCCn2ccnc2)c1 | -9.9% | -0.2% | 21.3µM* | -0.9% | 12µM* | 13.5µM*
C[C@H](NC(N)=O)C(=O)Nc1ccc(N2CCOCC2)c(S(=O)(=O)Nc2ccc(Cl)cc2)c1 | 0.2% | 0.0% | ? | / | 4.26µM* | 10.7µM*
Cc1nc(Cc2nnc(SCC(=O)N3CCN(c4ccc(O)cc4)CC3)o2)cs1 | -1.9% | 0.2% | ? | / | ? | ?
CCNc1nc(NCC)n2c(SCC(=O)Nc3ccc(C)c(C)c3)nnc2n1 | -4.7% | -0.3% | 13.5µM* | / | ? | ?
NS(=O)(=O)c1ccc(NC(=S)NCc2ccc(F)cc2)cc1 | 0.2% | -0.5% | 23.9µM* | -9.3% | 10.7µM* | 23.9µM*
CCC(Sc1nc2ccccc2c2nc(-c3ccccc3)nn12)C(=O)Nc1cccc(OC)c1 (stereo not given) | 16.3% | / | / | / | / | /
O=C(CSc1nc2ccccc2c(=O)n1CCCO)Nc1ccc2c(c1)OCCO2 | -9.3% | -0.1% | 0.4% | / | / | /
Cc1ccc(C(=O)OCC(=O)c2ccc(CC(=O)N3CCOCC3)s2)c(C)c1 | 0.2% | -0.6% | ? | / | ? | ?
O=c1c(OC2OC(CO)C(O)C(O)C2O)c(-c2ccc(O)c(O)c2)oc2cc(O)cc(O)c12 (stereo not given) | 0.3% | 2.3% | 12µM* | ? | 8.49µM* | 4.26µM*
CC1=C(C(=O)Nc2ccccc2)C(c2ccccn2)n2ncnc2N1 (stereo not given) | / | / | / | -4.7% | / | /
O=C(Cc1ccc(Cl)c(Cl)c1)Nc1cccc(S(=O)(=O)N2CCOCC2)c1 | ? | -0.1% | 21.3µM* | 1.1% | 9.53µM* | 16.9µM*
SMILES | BCR signal inh | B2AR arrestin | Tb PFK inh-1 | MBNL1-CUG inh | TbPFK ATP | Tb PFK inh-2
O=C(C(=O)N1CCc2ccccc2C1)c1cn(CC(=O)N2CCOCC2)c2ccccc12 | 1.6% | -0.7% | -2.9% | -20.4% | / | /
Cc1ccc(N2CC(NC(=O)Cc3ccc(F)cc3)CC2=O)cc1C (stereo not given) | -16.5% | / | / | / | / | /
COc1ccc(N2C(=O)/C(=C/c3cccs3)NC2=S)cc1 | -11.9% | -0.8% | 15.1µM* | ? | 6.01µM* | 6.01µM*
O=C(COc1ccc(S(=O)(=O)N2CCOCC2)cc1)Nc1cccc([N+](=O)[O-])c1 | 2.5% | 0.1% | -7.8% | ? | / | /
C=CCN(c1ccccc1)S(=O)(=O)c1cccc(C(=O)N2CC(C)CC(C)C2)c1 (stereo not given) | 9.1% | -1.2% | 1.2% | -3.1% | / | /
O=C1/C(=C/c2ccco2)SC(=S)N1c1cccnc1 | 0.1% | -0.2% | ? | ? | 4.26µM* | 7.57µM*
C=CCNc1nc(C(=O)OCC(=O)Nc2ccc(S(N)(=O)=O)cc2)cs1 | -1.6% | -0.1% | -19.1% | / | / | /
Cc1nn(CC(=O)N2CCN(c3cccc(C(F)(F)F)c3)CC2)c(=O)c2cccn12 | -0.9% | 0.0% | ? | -0.4% | ? | -22.5%
CN(CC(=O)N1CCN(Cc2ccccc2)CC1)C(=O)Cc1ccc(Cl)c(Cl)c1 | -0.9% | -0.4% | -9.7% | / | / | /
O=C(CCCn1c(SCC(=O)c2ccc(O)c(O)c2)nc2ccccc2c1=O)NCC1CCCO1 (stereo not given) | ? | 0.4% | ? | -7.0% | ? | ?
O=C(Cc1ccc(F)cc1)Nc1ccc(S(=O)(=O)N2CCCC2)cc1 | -10.0% | 0.0% | 16.9µM* | / | ? | ?
CCOC(=O)c1cc(-c2ccccc2)n(CC(=O)Nc2cc(Cl)c(OC)cc2OC)c1C | 6.4% | / | / | / | / | /
O=C(NCCc1c[nH]c2ccccc12)OCCSS(=O)(=O)O | ? | -0.3% | 23.9µM* | -0.7% | 23.9µM* | ?
O=[N+]([O-])c1ccccc1CNc1ccc(F)c(Cl)c1 | 6.0% | -0.3% | ? | ? | 21.3µM* | ?
O=Cc1cn(Cc2cccc([N+](=O)[O-])c2)c2ccccc12 | -13.4% | -1.5% | ? | ? | ? | -23.7%
Cc1cc(S(=O)(=O)Nc2ccc3cn[nH]c3c2)c(C)cc1Cl | ? | 0.3% | 0.0% | -8.8% | / | /
COc1ccc2[nH]c3c(c2c1)CCN1C(=O)C(CC(=O)NC(C)(C)C)C[C@H](C(=O)N2CCCCC2)[C@@]31CCc1ccccc1 (stereo not given in full) | -0.6% | -0.3% | -4.9% | / | / | /
CCOc1cc(/C=C\[N+](=O)[O-])ccc1OCC(=O)N1CCOCC1 | 1.8% | 0.0% | ? | -4.1% | -33.6% | ?
O=C1/C(=C\c2ccco2)SC(=S)N1c1ccc(O)cc1 | ? | -0.6% | -11.4% | 11.8%[11.5 µM] | / | /
